The values below come from PubChem BioAssay (Tox21).

“And” between values parts separate entries of the source, which are not always exact repeats. Equal values may be shown once. Inconclusive results are not listed. Where a structure was tested more than once in an assay, its records may differ in their call. The source made the active and inactive calls. Calls come from the whole dose curve; as a rule, active = well fitted curve in the direction sought with a large enough effect in the repeat runs; inconclusive = weak or mixed curves; inactive = no such curve, though single readings can be large; an effect the other way counts as inactive or inconclusive.

The target in experiment [1] is Cytochrome P450 2C9 (Homo sapiens) (UniProt P11712). Put plainly: Cytochrome P450 Family 2 Subfamily C Member 9 (CYP2C9) small molecule antagonists: luciferase reporter qHTS assay (AID 1671198). Summed up:
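CYP2C9 activity was measured with a P450-Glo proluciferin substrate. Enzyme–substrate mix was held with compound for 10 min at room temperature, then NADPH regeneration solution was added for 1 h at 37C. Luciferin product was read as luminescence.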
(In a reporter assay the amount or activity of a reporter protein is the signal.)

Experiment [2] addresses Cytochrome P450 1A2 (Homo sapiens) (UniProt P05177). Put plainly: Cytochrome P450 Family 1 Subfamily A Member 2 (CYP1A2) small molecule antagonists: luciferase reporter qHTS assay (AID 1671199). In a few lines: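 P450-Glo CYP1A2 enzyme–proluciferin substrate mix with compound 10 min at room temperature, then NADPH regeneration 1 h at room temperature. Luciferin detection reagent added, luminescence read after 20 min; furafylline positive control.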

Experiment [3] addresses Voltage-gated inwardly rectifying potassium channel KCNH2 (Homo sapiens) (UniProt Q12809). As to the kind of experiment: Human Ether-a-go-go-Related Gene (hERG) channel small molecule antagonists: fluorescence cell-based qHTS assay (AID 1671200). Summed up:
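Thallium served as the potassium surrogate; its influx into dye-loaded U2OS cells carrying the channel was measured by fluorescence over 2 min.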
For orientation: The hERG channel carries a current that helps repolarise heart muscle cells.
Note: nearly all actives have a fitted effect of over 50% in size.
Potency is the fitted concentration of half-maximal effect.

Sequence of Cytochrome P450 1A2 (Homo sapiens) (P05177 whole entry, looked up): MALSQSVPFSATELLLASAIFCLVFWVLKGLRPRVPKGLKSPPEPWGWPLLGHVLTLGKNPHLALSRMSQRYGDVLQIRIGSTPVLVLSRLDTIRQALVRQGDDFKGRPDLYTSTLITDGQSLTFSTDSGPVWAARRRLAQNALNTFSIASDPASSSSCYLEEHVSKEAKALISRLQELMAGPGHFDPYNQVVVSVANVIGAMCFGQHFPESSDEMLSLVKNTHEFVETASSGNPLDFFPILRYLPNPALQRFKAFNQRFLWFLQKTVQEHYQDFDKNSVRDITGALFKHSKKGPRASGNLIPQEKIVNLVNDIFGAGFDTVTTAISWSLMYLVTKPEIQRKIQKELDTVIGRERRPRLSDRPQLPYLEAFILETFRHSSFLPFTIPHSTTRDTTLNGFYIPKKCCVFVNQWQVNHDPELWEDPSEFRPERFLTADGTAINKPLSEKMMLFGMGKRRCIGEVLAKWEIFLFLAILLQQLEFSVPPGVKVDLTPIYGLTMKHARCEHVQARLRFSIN
Sequence of Cytochrome P450 2C9 (Homo sapiens) (P11712 whole entry, looked up): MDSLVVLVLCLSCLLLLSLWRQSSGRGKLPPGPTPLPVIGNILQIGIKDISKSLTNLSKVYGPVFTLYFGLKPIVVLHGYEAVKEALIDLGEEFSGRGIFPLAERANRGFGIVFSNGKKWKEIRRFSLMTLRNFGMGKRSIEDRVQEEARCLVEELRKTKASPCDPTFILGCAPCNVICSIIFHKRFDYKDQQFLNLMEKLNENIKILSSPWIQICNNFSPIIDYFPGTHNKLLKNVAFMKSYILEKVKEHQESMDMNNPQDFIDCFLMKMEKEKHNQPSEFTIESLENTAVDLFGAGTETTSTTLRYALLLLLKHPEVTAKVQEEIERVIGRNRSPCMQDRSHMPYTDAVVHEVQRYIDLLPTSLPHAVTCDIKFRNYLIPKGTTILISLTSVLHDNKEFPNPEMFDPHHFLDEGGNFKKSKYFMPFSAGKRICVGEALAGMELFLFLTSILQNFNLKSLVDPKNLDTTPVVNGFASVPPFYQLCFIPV
Sequence of Voltage-gated inwardly rectifying potassium channel KCNH2 (Homo sapiens) (Q12809 whole entry, looked up): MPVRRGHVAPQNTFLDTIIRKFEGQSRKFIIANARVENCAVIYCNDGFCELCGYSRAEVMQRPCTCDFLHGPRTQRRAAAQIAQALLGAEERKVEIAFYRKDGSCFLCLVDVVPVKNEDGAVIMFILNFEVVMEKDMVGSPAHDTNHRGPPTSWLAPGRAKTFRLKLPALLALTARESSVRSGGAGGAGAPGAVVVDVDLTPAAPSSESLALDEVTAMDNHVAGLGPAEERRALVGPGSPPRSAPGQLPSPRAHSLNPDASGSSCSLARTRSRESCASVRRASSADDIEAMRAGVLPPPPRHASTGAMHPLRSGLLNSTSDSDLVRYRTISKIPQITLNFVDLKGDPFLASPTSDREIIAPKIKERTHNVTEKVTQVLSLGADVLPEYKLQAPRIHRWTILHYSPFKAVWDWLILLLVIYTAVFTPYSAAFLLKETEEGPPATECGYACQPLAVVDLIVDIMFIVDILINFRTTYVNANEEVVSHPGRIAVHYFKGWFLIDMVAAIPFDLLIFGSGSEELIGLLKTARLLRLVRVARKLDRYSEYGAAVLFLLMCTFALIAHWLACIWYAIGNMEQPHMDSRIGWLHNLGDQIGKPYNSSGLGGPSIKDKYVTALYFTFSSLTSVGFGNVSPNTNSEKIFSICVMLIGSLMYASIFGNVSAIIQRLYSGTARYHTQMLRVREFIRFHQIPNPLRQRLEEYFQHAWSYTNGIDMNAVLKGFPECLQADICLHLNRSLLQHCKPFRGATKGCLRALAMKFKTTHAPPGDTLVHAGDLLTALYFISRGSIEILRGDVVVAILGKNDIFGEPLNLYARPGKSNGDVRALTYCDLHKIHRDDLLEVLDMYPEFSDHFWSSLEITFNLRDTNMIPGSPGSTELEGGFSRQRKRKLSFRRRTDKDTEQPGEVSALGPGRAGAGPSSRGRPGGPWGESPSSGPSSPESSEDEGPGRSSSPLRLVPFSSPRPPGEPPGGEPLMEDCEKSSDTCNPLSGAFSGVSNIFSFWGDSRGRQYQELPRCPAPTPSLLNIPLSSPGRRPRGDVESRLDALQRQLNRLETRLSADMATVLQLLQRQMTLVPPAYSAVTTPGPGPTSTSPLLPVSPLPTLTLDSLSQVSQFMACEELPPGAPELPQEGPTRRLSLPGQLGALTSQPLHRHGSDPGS

Turning to `COc1c(Cl)ccc(Cl)c1C(=O)O`, the Potency in experiment [1] was 39.9 µM (active). Besides, the Potency result in experiment [2] and in experiment [3] was “inactive” throughout.

For `CCCCCCCCO`, the Potency entry in experiment [1] and in experiment [3] was “inactive” throughout. In addition, the Potency in experiment [2] was 37.1 µM (active).

As to `O=C(O)Cc1c[nH]c2ccccc12`, the Potency in experiment [1] is 31.7 µM (active) and inactive. Moreover, the Potency entry in experiment [2] and in experiment [3] was “inactive” throughout.

For `C[Si](C)(C)N[Si](C)(C)C`, the Potency result in experiment [1], in experiment [2] and in experiment [3] was “inactive” each time.

For the compound `CC(=O)Nc1ccc(CC(=O)O)cc1`, the Potency entry in experiment [1], in experiment [2] and in experiment [3] was “inactive” throughout.

As for `C1CCCNCC1`, the Potency entry in experiment [1], in experiment [2] and in experiment [3] was “inactive” each time.

As to `CC1=CC(=O)CC(C)(C)C1`, the Potency result in experiment [1] and in experiment [3] was “inactive” each time. In addition, the Potency in experiment [2] was 36.6 µM (active) and inactive.

Take `CC(=O)C(C)C`: the Potency entry in experiment [1], in experiment [2] and in experiment [3] was “inactive” throughout.

Take `O=C1O[C@H]([C@H](O)CO)C(O)=C1O`: the Potency entry in experiment [1], in experiment [2] and in experiment [3] was “inactive” throughout.

As for `C=CC(C)(C)C`, the Potency result in experiment [1] and in experiment [3] was “inactive” each time. Moreover, the Potency in experiment [2] is 44.8 µM (active).

Turning to `O=C(O)C1=NN(c2ccc(S(=O)(=O)O)cc2)C(=O)C1`, the Potency result in experiment [1] and in experiment [3] was “inactive” throughout. Besides, in experiment [2], the Potency is 35.6 µM (active) and inactive.

Consider `COc1ccc2cc3[n+](cc2c1OC)CCc1cc2c(cc1-3)OCO2`, for which the Potency result in experiment [1] and in experiment [3] was “inactive” in each case. Besides, the Potency in experiment [2] is 25.4 µM (active) and 14.4 µM (active).

Consider `CC(=O)OC(C)(C)C1CC=C(C)CC1` (stereo not drawn), for which the Potency in experiment [1] is 39.9 µM (active). The Potency result in experiment [2] and in experiment [3] was “inactive” throughout.

With `CCCCCCC(=O)O`, the Potency result in experiment [1], in experiment [2] and in experiment [3] was “inactive” throughout.

With `O=C(NCC1CCCCN1)c1cc(OCC(F)(F)F)ccc1OCC(F)(F)F` (stereo not drawn), the Potency entry in experiment [1] and in experiment [2] was “inactive” in each case. Also, the Potency in experiment [3] is 15.2 µM (active) and 9.52 µM (active).

Consider `CCCCC(=O)O`, for which the Potency entry in experiment [1], in experiment [2] and in experiment [3] was “inactive” in each case.
